Test results published in PubChem BioAssay AID1159580 (chemical genetic matrix, 2015).
Where “and” joins values, the source holds several entries; their conditions need not be identical. Equal values may be shown once. The whole screen tested about 5,500 compounds, of which about 2,000 (36%) were called active. Another 18% or so got no clear call; they are omitted. Rule as the data show it: active = normalized growth mostly below about 0.91 (no sharp cut-off); inconclusive = no clear call, values can overlap the other calls; inactive = mostly above about 0.92. This is one part of the list.

Test: chemical genetic growth profiling, strain panel (AID 1159580);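 also: tested at 20 µM; growth read once vehicle control cultures reached saturation at 30 °C; 1 = growth at the plate median or of vehicle wells; lower values mean less growth of the strain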
Conditions: growth OD

Measured: normalized growth

Cc1ncc(CNC(=O)N(CCCl)N=O)c(N)n1
active: S. cerevisiae deletion strains, locus YML032C, strain rad52, stronger effect = lower value 0.903
inactive: S. cerevisiae deletion strains, locus YJR075W, strain HOC1, stronger effect = lower value 1.01 | S. cerevisiae deletion strains, locus YKL009W, strain mrt4, stronger effect = lower value 0.976 | S. cerevisiae deletion strains, locus YKL068W, stronger effect = lower value 1 | S. cerevisiae deletion strains, locus YKL085W, strain MDH1 (second series), stronger effect = lower value 0.996 | S. cerevisiae deletion strains, locus YKL085W, strain MDH1, stronger effect = lower value 0.996 | S. cerevisiae deletion strains, locus YKL160W, strain elf1, stronger effect = lower value 0.996 | S. cerevisiae deletion strains, locus YKL190W, strain CNB1, stronger effect = lower value 1.01 | S. cerevisiae deletion strains, locus YKR001C, strain vps1, stronger effect = lower value 0.974 | S. cerevisiae deletion strains, locus YKR026C, strain gcn3, stronger effect = lower value 1.02 | S. cerevisiae deletion strains, locus YKR091W, strain srl3, stronger effect = lower value 1 | S. cerevisiae deletion strains, locus YLL001W, strain dnm1, stronger effect = lower value 0.97 | S. cerevisiae deletion strains, locus YLL026W, stronger effect = lower value 1.01 | S. cerevisiae deletion strains, locus YLL041C, strain sdh2, stronger effect = lower value 1.01 | S. cerevisiae deletion strains, locus YLR027C, strain aat2, stronger effect = lower value 0.99 | S. cerevisiae deletion strains, locus YLR039C, strain RIC1, stronger effect = lower value 1.04 | S. cerevisiae deletion strains, locus YLR058C, strain SHM2, stronger effect = lower value 1.02 | S. cerevisiae deletion strains, locus YLR102C, strain apc9, stronger effect = lower value 0.983 | S. cerevisiae deletion strains, locus YLR113W, strain HOG1, stronger effect = lower value 0.982 | S. cerevisiae deletion strains, locus YLR221C, strain rsa3, stronger effect = lower value 1.03 | S. cerevisiae deletion strains, locus YLR258W, strain gsy2, stronger effect = lower value 1 | S. cerevisiae deletion strains, locus YLR262C, strain YPT6 (second series), stronger effect = lower value 1.07 | S. cerevisiae deletion strains, locus YLR262C, strain YPT6, stronger effect = lower value 1.03 | S. cerevisiae deletion strains, locus YLR268W, strain sec22, stronger effect = lower value 0.983 | S. cerevisiae deletion strains, locus YLR320W, strain mms22, stronger effect = lower value 1.03 | S. cerevisiae deletion strains, locus YLR330W, strain CHS5, stronger effect = lower value 1.02 | S. cerevisiae deletion strains, locus YLR342W, strain FKS1 (second series), stronger effect = lower value 1.01 | S. cerevisiae deletion strains, locus YLR342W, strain FKS1, stronger effect = lower value 1.02 | S. cerevisiae deletion strains, locus YLR357W, strain rsc2, stronger effect = lower value 1.02 | S. cerevisiae deletion strains, locus YLR370C, strain arc18, stronger effect = lower value 1.01 | S. cerevisiae deletion strains, locus YLR371W, strain rom2, stronger effect = lower value 0.981 | S. cerevisiae deletion strains, locus YLR384C, strain iki3, stronger effect = lower value 1.03 | S. cerevisiae deletion strains, locus YLR418C, strain cdc73, stronger effect = lower value 0.965 | S. cerevisiae deletion strains, locus YML016C, strain PPZ1, stronger effect = lower value 1.02 | S. cerevisiae deletion strains, locus YML120C, strain ndi1, stronger effect = lower value 0.991 | S. cerevisiae deletion strains, locus YML124C, strain tub3, stronger effect = lower value 0.989 | S. cerevisiae deletion strains, locus YMR058W, strain fet3, stronger effect = lower value 1.02 | S. cerevisiae deletion strains, locus YMR078C, strain ctf18, stronger effect = lower value 0.964 | S. cerevisiae deletion strains, locus YMR125W, strain sto1, stronger effect = lower value 1 | S. cerevisiae deletion strains, locus YMR129W, stronger effect = lower value 1.02 | S. cerevisiae deletion strains, locus YMR205C, strain PFK2, stronger effect = lower value 1.01 | S. cerevisiae deletion strains, locus YMR223W, strain ubp8, stronger effect = lower value 0.994 | S. cerevisiae deletion strains, locus YMR231W, strain pep5, stronger effect = lower value 1 | S. cerevisiae deletion strains, locus YMR263W, strain SAP30, stronger effect = lower value 1.01 | S. cerevisiae deletion strains, locus YMR307W, strain GAS1, stronger effect = lower value 0.992 and 1.01 | S. cerevisiae deletion strains, locus YNL067W, strain RPL9B, stronger effect = lower value 1.01 | S. cerevisiae deletion strains, locus YNL071W, strain lat1, stronger effect = lower value 1.01 | S. cerevisiae deletion strains, locus YNL128W, strain TEP1, stronger effect = lower value 1.01 and 1 | S. cerevisiae deletion strains, locus YNL153C, strain GIM3, stronger effect = lower value 1.02 and 0.991 | S. cerevisiae deletion strains, locus YNL175C, strain NOP13, stronger effect = lower value 0.997 | S. cerevisiae deletion strains, locus YNL183C, strain NPR1, stronger effect = lower value 0.913 | S. cerevisiae deletion strains, locus YNL197C, strain WHI3, stronger effect = lower value 0.999 | S. cerevisiae deletion strains, locus YNL209W, strain ssb2, stronger effect = lower value 0.992 | S. cerevisiae deletion strains, locus YNL224C, strain SQS1, stronger effect = lower value 1.01 | S. cerevisiae deletion strains, locus YNL233W, strain BNI4, stronger effect = lower value 1.01 | S. cerevisiae deletion strains, locus YNL248C, strain rpa49, stronger effect = lower value 1.02 | S. cerevisiae deletion strains, locus YNL250W, strain rad50, stronger effect = lower value 0.972 | S. cerevisiae deletion strains, locus YNL271C, strain bni1, stronger effect = lower value 0.979 | S. cerevisiae deletion strains, locus YNL298W, strain CLA4, stronger effect = lower value 0.996 | S. cerevisiae deletion strains, locus YNL307C, strain MCK1, stronger effect = lower value 1 | S. cerevisiae deletion strains, locus YNL322C, strain KRE1 (second series), stronger effect = lower value 0.937 | S. cerevisiae deletion strains, locus YNL322C, strain KRE1, stronger effect = lower value 1.01 | S. cerevisiae deletion strains, locus YNR049C, strain mso1, stronger effect = lower value 1.02 | S. cerevisiae deletion strains, locus YNR052C, strain pop2, stronger effect = lower value 0.983 | S. cerevisiae deletion strains, locus YOL006C, strain TOP1, stronger effect = lower value 1.02 | S. cerevisiae deletion strains, locus YOL012C, strain htz1 1.04 | S. cerevisiae deletion strains, locus YOL147C, strain pex11, stronger effect = lower value 0.978 | S. cerevisiae deletion strains, locus YOR001W, strain rrp6, stronger effect = lower value 1.03 | S. cerevisiae deletion strains, locus YOR061W, strain CKA2, stronger effect = lower value 1.02 | S. cerevisiae deletion strains, locus YOR069W, strain VPS5, stronger effect = lower value 1.02 | S. cerevisiae deletion strains, locus YOR070C, strain gyp1, stronger effect = lower value 1.03 | S. cerevisiae deletion strains, locus YOR080W, strain dia2, stronger effect = lower value 1.01 | S. cerevisiae deletion strains, locus YOR083W, strain WHI5 (second series), stronger effect = lower value 1.01 | S. cerevisiae deletion strains, locus YOR083W, strain WHI5, stronger effect = lower value 0.979 | S. cerevisiae deletion strains, locus YOR106W, strain vam3, stronger effect = lower value 0.959 | S. cerevisiae deletion strains, locus YOR136W, strain idh2, stronger effect = lower value 0.981 | S. cerevisiae deletion strains, locus YOR144C, strain elg1, stronger effect = lower value 0.978 | S. cerevisiae deletion strains, locus YOR184W, strain ser1, stronger effect = lower value 0.989 | S. cerevisiae deletion strains, locus YOR231W, strain MKK1, stronger effect = lower value 0.953 | S. cerevisiae deletion strains, locus YOR265W, strain rbl2, stronger effect = lower value 1.01 | S. cerevisiae deletion strains, locus YOR270C, strain vph1, stronger effect = lower value 1.03 | S. cerevisiae deletion strains, locus YOR290C, strain snf2, stronger effect = lower value 0.993 | S. cerevisiae deletion strains, locus YOR316C, strain cot1, stronger effect = lower value 0.99 | S. cerevisiae deletion strains, locus YPL051W, strain arl3, stronger effect = lower value 0.974 | S. cerevisiae deletion strains, locus YPL055C, strain LGE1, stronger effect = lower value 1.02 | S. cerevisiae deletion strains, locus YPL078C, strain atp4, stronger effect = lower value 0.98 | S. cerevisiae deletion strains, locus YPL106C, strain sse1, stronger effect = lower value 1.02 | S. cerevisiae deletion strains, locus YPL240C, strain hsp82, stronger effect = lower value 1.01 | S. cerevisiae deletion strains, locus YPL241C, strain CIN2, stronger effect = lower value 1.02 | S. cerevisiae deletion strains, locus YPL256C, strain CLN2, stronger effect = lower value 0.989 | S. cerevisiae deletion strains, locus YPR119W, strain clb2, stronger effect = lower value 0.978 | S. cerevisiae deletion strains, locus YPR141C, strain kar3, stronger effect = lower value 0.987 | S. cerevisiae deletion strains, locus YPR163C, strain tif3, stronger effect = lower value 0.98 | S. cerevisiae deletion strains, locus YPR167C, strain met16, stronger effect = lower value 0.982 | S. cerevisiae deletion strains, strain wtn01, stronger effect = lower value 0.987 | S. cerevisiae strains, strain wild type, stronger effect = lower value 1.01
